For 21 compounds, growth inhibition results are on record in PubChem BioAssay (NCI).

Test [1] in a line: NCI Yeast Anticancer Drug Screen. Data for the rad50 strain (AID 155).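 Further: 0% = growth of vehicle-only cultures of the same strain.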 The settings on record: S. cerevisiae rad50 strain growth inhibition; at 50.0 µM; active compounds read high. The gist of the method:
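A DNA repair-deficient yeast mutant serves as the test organism; compound-induced growth inhibition is calculated against vehicle-treated cells.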

Test [2] can be described thus: NCI Yeast Anticancer Drug Screen. Data for the mec2-1 strain (AID 157). The settings on record: S. cerevisiae mec2-1 strain, at 50.0 µM, active compounds read high. The gist of the method: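 Compounds were applied to mec2-1 yeast cells. Their growth was then compared with that of vehicle-treated cultures to give growth inhibition.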
Test [3] in a line: NCI Yeast Anticancer Drug Screen. Data for the sgs1 mgt1 strain (AID 161).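 Further: 0% = growth of cultures given vehicle only.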 The settings on record: S. cerevisiae sgs1 mgt1 strain, at 50.0 µM, active compounds read high. In a few lines: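 Percent growth inhibition was derived by comparing compound-exposed mutant yeast with vehicle-exposed cultures. The strain carries alterations in DNA damage repair.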
The nature of test [4]: NCI Yeast Anticancer Drug Screen. Data for the bub3 strain (AID 167). The settings on record: S. cerevisiae bub3 mutant strain, at 50.0 µM, active compounds read high. In a few lines: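 Inhibition values come from growth of compound-treated mutant yeast normalised to vehicle-treated controls.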
The nature of test [5]: NCI Yeast Anticancer Drug Screen. Data for the mlh1 rad18 strain (AID 175). The following applies: S. cerevisiae mlh1 rad18 strain growth inhibition; at 50.0 µM; active compounds read high. The gist of the method: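 A repair-deficient yeast strain is exposed to test compound, and growth is scored relative to vehicle-treated controls.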
Test [6] is described as follows: NCI Yeast Anticancer Drug Screen. Data for the cln2 rad14 strain (AID 165).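 Further: 0% = growth equal to vehicle treated cultures.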 The following applies: S. cerevisiae cln2 rad14 strain, at 50.0 µM, active compounds read high. In a few lines:
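Strain: cln2 rad14 yeast, altered in cell cycle control and DNA damage repair. Read-out: growth inhibition vs vehicle.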

The structures appear in SMILES notation. About 79,000 compounds went through this panel and 15% of them were active in at least one assay; those are over-represented in the sample as a whole. Values without a mark were called inactive. Calls of active or inactive are those of the source. No stated cut-off is given here; in the data, active means growth inhibition above about 70%; inactive means the rest.

Take `OCC(CO)(CO)COCC(CO)(CO)COCC(CO)(CO)CO`: the growth inhibition in test [1] was -43%; in test [2], -42.5%; in test [3], -20.9%; in test [4], -9.15%; in test [5], -25.1%.

On to `CC(=O)[CH-]C(=O)c1ccccc1.CC(=O)[CH-]C(=O)c1ccccc1.O=S(=O)([O-])c1cc([O-])c2c([O-])cc(S(=O)(=O)[O-])cc2c1.[Na+].[Zr+4]`, for which the growth inhibition in test [1] was 21.3%; in test [2], -7.6%; in test [3] it was 25.6%; in test [4], 37.9%; in test [5] it was 10.8%.

Consider `c1ccc(-c2cccc3ccccc23)cc1`, for which the growth inhibition in test [1] is 32.6%; in test [2], 6.7%; in test [3], 2.65%; in test [4] it was -11.2%; in test [5], 16.4%.

`CCCCCCCCCCCCCCCCOc1ccc(C)cc1`: the growth inhibition is -14.3% in test [1], -29.5% in test [2] and -27.9% in test [5].

Turning to `[O-]c1ccccc1/C=N/C(/N=C/c1ccccc1[O-])c1ccccc1O.[O-]c1ccccc1/C=N/C(/N=C/c1ccccc1[O-])c1ccccc1O.[Zr+4]`, the growth inhibition in test [1] was 0.55%; in test [2] it was 6.4%; in test [3], -1.6%; in test [4] it was 14.2%.

In the case of `O=C(/C=C/c1ccccc1)Nc1ccccc1`, the growth inhibition in test [1] is 12.9%; in test [2], -21%; in test [3] it was 6.35%; in test [4] it was 7.05%; in test [5], 35.6%.

For the compound `O=C(O)c1cn(C2CC2)c2cc(N3CCNCC3)c(F)cc2c1=O`, the growth inhibition in test [1] is 8.9%; in test [2], -6.4%; in test [3], -13.1%; in test [4], -19.5%; in test [5], -0.35%.

On to `Cc1cccc(C2NC(=O)c3ccccc3N2)c1` (stereo not drawn), for which the growth inhibition in test [1] was 9.35%; in test [2], -15.8%; in test [5], 10.5%.

Consider `COc1ccc2c(=O)c(-c3cc4c(cc3OC)OCO4)coc2c1`, for which the growth inhibition was -26.5% in test [1]; -30.9% in test [2]; -11.3% in test [3]; -3.1% in test [6]; -33.5% in test [4]; -56.4% in test [5].

For `Cn1cnc2c(=O)[nH]c(=O)[nH]c21`, the growth inhibition in test [1] is 25.9%; in test [2] it was -10.9%; in test [3], -43.4%; in test [4], -34.8%; in test [5], 10.2%.

For the compound `CC(C)Cc1ccc(C(C)C(=O)O)cc1` (stereo not drawn), the growth inhibition was 0.5% in test [1]; 9.7% in test [2]; -4.5% in test [3]; -26.1% in test [4]; 3.25% in test [5].

Regarding `CC(C)=CCc1cc(C2COc3cc4c(c(O)c3C2=O)C=CC(C)(C)O4)c(O)cc1O` (stereo not drawn), the growth inhibition in test [1] was 91.3% (active); in test [2] it was 93% (active); in test [3], 92% (active); in test [6] it was 90.9% (active); in test [4] it was 91.6% (active); in test [5], 88% (active).

For the compound `COC(=O)c1nc(Br)cnc1N`, the growth inhibition in test [1] was 8.05%; in test [2], -8.4%; in test [3], 2.1%; in test [4] it was 4%; in test [5] it was -0.45%.

On to `O=[N+]([O-])c1ccc2nc3c(nc2c1)-c1cccc2cccc-3c12`, for which the growth inhibition is 2.15% in test [1], -15.9% in test [2] and 12.3% in test [5].

Regarding `C=C1CCN(c2ccccc2)C1=O`, the growth inhibition is 5.3% in test [1]; -2.6% in test [2]; -5.15% in test [3]; -5.05% in test [4]; -4.55% in test [5].

On to `COc1ccc(-c2cc(=O)c3c(C)cc(O)cc3o2)cc1OC`, for which the results for the growth inhibition in test [1], in test [2] and in test [5] were 6.55%, 7.6% and 44.2%, respectively.

With `CNc1nc2c(C)ccc3[nH]c(N(C)C)nc3c-2n1`, the growth inhibition in test [1] was 14.2%; in test [2], -32.8%; in test [3], 11.3%; in test [6], 8.1%; in test [4] it was 4.65%; in test [5], -10.9%.

Take `CCOC(=O)C(C)Oc1ccccc1[N+](=O)[O-]` (stereo not drawn): the growth inhibition in test [1] is -24.6%; in test [2], -41.2%; in test [5] it was -15.8%.

With `Cc1nc(-[n+]2nc(-c3ccccc3)nn2-c2ccccc2)sc1C`, the growth inhibition in test [1] is 3.3%; in test [2] it was -15.2%; in test [3], -18.9%; in test [4], -26.8%; in test [5], 7.4%.

`C[C@@H]1C[C@@H]2OC(=O)[C@]3(C)[C@H]2[C@@H](OC3(C)O)[C@]2(C)C(=O)C=C[C@@H]12` (stereo partly drawn): the growth inhibition was -27.6% in test [1]; -45.6% in test [2]; -40.4% in test [3]; -12.7% in test [6]; -48.6% in test [4]; -35.5% in test [5].

`O=C(/C=C(\[O-])c1ccccc1)CCCCCCC(=O)/C=C(\[O-])c1ccccc1.O=C(/C=C(\[O-])c1ccccc1)CCCCCCC(=O)/C=C(\[O-])c1ccccc1.O=C(/C=C(\[O-])c1ccccc1)CCCCCCC(=O)/C=C(\[O-])c1ccccc1.[Nd+3].[Nd+3]`: the growth inhibition in test [1] is 26.4%; in test [2], 22.5%; in test [3] it was 30.1%; in test [4], 31.2%; in test [5], 22.1%.
